Here are results for 95 compounds from PubChem BioAssay AID602141 (Sanford-Burnham Center for Chemical Genomics, 2011).

Each structure is given as a SMILES string. “And” between values parts separate entries of the source, which are not always exact repeats. Equal values may be shown once. Among all 360,000 compounds or so, about 1,300 (0.36%) were called active.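 Rule for the calls: active = corrected activity change at or below -50% at 5 µM; inactive = the rest.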 Shown is part of a subset that was picked to be rich in actives.

This assay can be described thus: cytotoxicity in KKLEB CF airway cells, primary screen, cytotoxicity control for CF NF-kB inhibitor project, cell-based, uHTS, fluorescence assay plates (AID 602141). The note with it: KKLEB CF airway cells viability, ATPlite luminescence, overnight; at 5 µM; stronger effect = lower value; cells stimulated with P. aeruginosa culture filtrate.
Regarding `O=C1CCCN1C(=O)COc1ccc([N+](=O)[O-])cc1`, the activity change (cytotoxicity) was -6.8% (inactive).

Turning to `CCCCn1c(N)c(N(CC(C)C)C(=O)CN(C)S(=O)(=O)c2ccc(F)cc2)c(=O)[nH]c1=O`, the activity change (cytotoxicity) was 1.7% (inactive). Next, `CCN(CC)c1nc(-c2ccccc2)cc(C(F)(F)F)c1C#N`: 9.1% (inactive). For `C=CCNC(=S)NNC(=O)COc1c(Cl)cc(Cl)cc1Cl`, the activity change (cytotoxicity) is -16.4% (inactive). Take `O=C(NNC(=O)c1ccc(-n2cncn2)c([N+](=O)[O-])c1)c1ccccc1`: the activity change (cytotoxicity) was 9.1% (inactive). For the compound `CCOc1ccc(NC(=O)CN(C)C(=O)Cn2c(=O)cnc3ccccc32)cc1OCC`, the activity change (cytotoxicity) is 3.8% (inactive).

`O=C(Nc1cccc(C(=O)NC2CC2)c1)c1ccc(F)c(S(=O)(=O)N2CCOCC2)c1`: the activity change (cytotoxicity) is -2.3% (inactive). For the compound `O=C(Nc1nnc(Cc2ccc(Cl)cc2)s1)c1cccnc1`, the activity change (cytotoxicity) is -6% (inactive).

As for `Cc1ccc(S(=O)(=O)N(CC(=O)Nc2cccc([N+](=O)[O-])c2)Cc2ccc(Cl)cc2)cc1`, the activity change (cytotoxicity) was 10.5% (inactive). In the case of `O=C(N/N=C/c1ccccn1)c1cccc(NC(=O)c2ccc(Cl)cc2)c1` it was -1.1% (inactive); in that of `CC(=O)NC(C(=O)NCC(N)=O)C(C)C` (stereo not given), -4.4% (inactive); in that of `CN1c2ccc(C=O)c3c(C=O)ccc(c23)N(C)C1(C)C`, -67.5% (active).

Take `O=C(NCC1CCCO1)c1ccccc1-c1nc(-c2ccccc2Cl)no1` (stereo not given): the activity change (cytotoxicity) is -12.9% (inactive). In the case of `Cn1c(CCNS(=O)(=O)c2ccc(F)cc2)nnc1SCc1cccnc1`, the activity change (cytotoxicity) was -4.1% (inactive). As to `Cc1ccc(CNC(=O)COc2ccc(S(=O)(=O)NC(C)C)cc2)cc1`, the activity change (cytotoxicity) was -0.1% (inactive).

As for `O=C(Nc1cccc([N+](=O)[O-])c1)N1CCc2ccccc2C1`, the activity change (cytotoxicity) is -12.4% (inactive). Take `CC(C[N+](C)(C)C)OC(N)=O` (stereo not given): the activity change (cytotoxicity) is -65.7% (active).

As for `O=C(NCCN1C(=O)S/C(=C\c2cccnc2)C1=O)c1ccc(S(=O)(=O)N2CCCC2)cc1`, the activity change (cytotoxicity) was -6.2% (inactive). Turning to `CC[C@]12c3[nH]c4cc(CCC(=O)N(C)C)ccc4c3CCN1C(=O)[C@@H](CC(=O)NCCCn1ccnc1)C[C@@H]2C(=O)N1CCN(C(=O)C2CC2)CC1`, the activity change (cytotoxicity) was 0.6% (inactive). In the case of `C/C(=N\NC(=O)c1cc2c(s1)CCC(C)C2)c1cccnc1` (stereo not given), the activity change (cytotoxicity) was 8.5% (inactive). Turning to `COc1cc(C(=O)N(C)Cc2cccc(OC)c2OC)ccc1OCC(=O)Nc1cccc(C(F)(F)F)c1`, the activity change (cytotoxicity) is 7.7% (inactive).

For the compound `O=C(OC12CC3CC(CC(C3)C1)C2)c1ccc(NCc2cc(O)ccc2O)cc1`, the activity change (cytotoxicity) was -63.4% (active). Regarding `Cc1ccc(S(=O)(=O)N2CCCCC2)cc1NC(=O)CCNC(=O)c1ccccc1Cl`, the activity change (cytotoxicity) was 1.6% (inactive). Consider `COCCN(C(=S)Nc1ccccc1OC)C1CCN(C(C)C)CC1`, for which the activity change (cytotoxicity) is -3.5% (inactive). In the case of `CCCn1nnnc1NCc1ccc(OC)cc1` it was 5.9% (inactive); in that of `COC(=O)c1sc(NC(=O)c2ccc(OC)cc2OC)nc1C`, -66.8% (active). Next, `O=C(NCC(F)(F)F)c1ccc(S(=O)(=O)NCCc2ccc3c(c2)OCCO3)cc1`: 19.2% (inactive). Turning to `CSc1nnc(NC(=O)c2nc(S(=O)(=O)Cc3ccc(C)cc3)ncc2Cl)s1`, the activity change (cytotoxicity) is -74.7% (active). As to `Cc1ccc(/C=N/NC(=O)Cn2ccc(C(F)(F)F)n2)o1`, the activity change (cytotoxicity) was 10.5% (inactive). Turning to `Cc1c(NC(=O)Nc2cccc([N+](=O)[O-])c2)c(=O)n(-c2ccccc2)n1C`, the activity change (cytotoxicity) is 0% (inactive). Regarding `Cc1cccc(-n2ncc(Cl)c(Cl)c2=O)c1`, the activity change (cytotoxicity) is -97.1% (active). Consider `CC(C)CCn1c(=O)c2c(nc3n2CCCN3Cc2ccccc2)n(C)c1=O`, for which the activity change (cytotoxicity) is -20.8% (inactive).

For `CN(C)/C=C(/C(=O)c1ccc(Cl)c(Cl)c1)c1nnnn1-c1ccccc1`, the activity change (cytotoxicity) was 7.2% (inactive). In the case of `Cc1ccc(-c2cc(N)on2)cc1` it was -5.6% (inactive); in that of `O=C(Cc1ccc(Cl)c(Cl)c1)Nc1ccc(SC(F)F)cc1`, -64.7% (active); in that of `Fc1ccc(OCc2nn3c(Cn4nnc5ccccc54)nnc3s2)cc1`, -11.4% (inactive). For the compound `Cc1cc(C)cc(-c2nnc(SCC(=O)NC3CC3)o2)c1`, the activity change (cytotoxicity) is 8.4% (inactive). Take `CCOC(=O)C1(Cc2cccc(OC)c2)CCN(Cc2csc(C(C)=O)c2)CC1`: the activity change (cytotoxicity) is -6% (inactive). Next, `COc1ccc(CN(C(=O)c2cccs2)c2nccs2)cc1OC`: 5.6% (inactive).

As for `CC(=O)NC(c1cccc(F)c1)c1nc(-c2cccc(F)c2)cs1` (stereo not given), the activity change (cytotoxicity) was -3.6% (inactive). On to `O=C(CCl)Nc1ccc(Sc2ccc(NC(=O)CCl)cc2)cc1`, for which the activity change (cytotoxicity) is -68.5% (active). On to `CCOC(=O)c1cnc(COc2ccccc2Cl)[nH]c1=O`, for which the activity change (cytotoxicity) is 4.6% (inactive).

`Cc1ccc2c(c1)N(C(=O)CCC(=O)N1CCc3ccccc3C1)CCO2`: the activity change (cytotoxicity) is -2.8% (inactive). In the case of `Clc1ccc(COn2c(-c3ccc(Cl)cc3Cl)nc3ncccc32)cc1` it was 1.3% (inactive). In the case of `CC(=O)Nc1cccc(-c2cc(NC=O)c3ncc(-c4ccc(F)c(Cl)c4)n3c2)c1` it was 0.8% (inactive).

For `O=S(=O)(Nc1ccccc1N1CCOCC1)c1ccc(Cl)s1`, the activity change (cytotoxicity) was 1.7% (inactive). As for `O=C(C=CC(=O)Nc1ccc(F)cc1F)Nc1ccc(F)cc1F`, the activity change (cytotoxicity) is -11% (inactive).

With `CC(CN1CCCCC1)OC(=O)c1ccccc1Cl` (stereo not given), the activity change (cytotoxicity) is 0.5% (inactive).

Take `O=C(NCc1cccnc1)c1nc(-c2cccs2)no1`: the activity change (cytotoxicity) was -11.3% (inactive). Next, `COc1cccc(OCc2cc(/C=N/NC(=O)c3nc(Cl)c(Cl)c(N)c3Cl)ccc2OC)c1`: -5.4% (inactive); `CC(=O)Nc1ccc(S(=O)(=O)N2CCn3cccc3C2C)cc1` (stereo not given): -3.5% (inactive). As to `CCOc1ccc(NC(=O)COC(=O)C2CCC(=O)N2)c([N+](=O)[O-])c1` (stereo not given), the activity change (cytotoxicity) is -7.5% (inactive).

`Cn1c(SCC(=O)Nc2ccc(Br)cc2F)nnc1-c1ccco1`: the activity change (cytotoxicity) is -9.6% (inactive). As to `Cc1c(CCO)c(=O)[nH]n1C(=O)c1c(F)cccc1F`, the activity change (cytotoxicity) was 1.8% (inactive). For `Cc1csc(NC(=O)CSc2ccc(-c3ccc(F)cc3)nn2)n1`, the activity change (cytotoxicity) is 8.5% (inactive). In the case of `CN(c1ccc2nc3ccccc3c(=O)n2n1)C1CCCCC1`, the activity change (cytotoxicity) was -54.1% (active). For `O=C(CSc1nnc(N2CCOCC2)n1-c1cccc(F)c1)N1CCN(c2ccccn2)CC1`, the activity change (cytotoxicity) was -2.4% (inactive). Regarding `COC(=O)c1cc(NC(=O)c2nn(C)c(=O)c3ccccc23)cc(C(=O)OC)c1`, the activity change (cytotoxicity) was -11.1% (inactive). Consider `O=C(COC(=O)c1cccc(Br)c1)Nc1cccc2c1C(=O)c1ccccc1C2=O`, for which the activity change (cytotoxicity) was -17.2% (inactive). In the case of `COc1ccc(C2SCCN2S(=O)(=O)c2ccccc2)cc1OC` (stereo not given) it was -14.9% (inactive); in that of `Oc1cccc2ccc(/C=C/c3ccc(Br)s3)nc12`, -93.8% (active); in that of `Cc1cnc(C(=O)Oc2cccc(Cl)c2Cl)cn1`, 14.6% (inactive).

Take `CCCSc1nsc(N)n1`: the activity change (cytotoxicity) is -4.9% (inactive). Consider `O=C(NCC1CCCO1)c1cc2c([nH]c3ccccc32)c(-c2ccc(F)cc2)n1` (stereo not given), for which the activity change (cytotoxicity) is -5.3% (inactive). In the case of `CC(=O)OC(C)C[N+](C)(C)C` (stereo not given) it was 3.7% (inactive). Regarding `O=C(O)c1cccnc1Sc1ncnc2sc3c(c12)CCC3`, the activity change (cytotoxicity) was 15.9% (inactive). With `O=C(Nc1cccc2ccccc12)NC1CC1`, the activity change (cytotoxicity) was 1% (inactive). Regarding `COc1ccc(NC(=O)/C(Cl)=C(/Cl)S(=O)Cc2ccc(C)cc2)cn1` (stereo not given), the activity change (cytotoxicity) was -105% (active). `O=C(Nc1cccc2ccccc12)c1onc2c1CCCC2`: the activity change (cytotoxicity) was 5.7% (inactive). For the compound `CC(=O)N(CN1C(=O)C2CC=CCC2C1=O)c1cccc(Cl)c1` (stereo not given), the activity change (cytotoxicity) was 8.7% (inactive).

Turning to `CCOc1ccc(S(=O)(=O)NCc2ccc3c(c2)OCO3)cc1C`, the activity change (cytotoxicity) was -0.2% (inactive). As for `COc1cccc(C(=O)Oc2cc(C)[nH]c(=O)c2[N+](=O)[O-])c1`, the activity change (cytotoxicity) was 0.5% (inactive). Next, `O=C(COC(=O)c1ccccc1NC(=O)c1ccco1)Nc1ccc2c(c1)OC(F)(F)O2`: -4.2% (inactive); `NC(c1ccccc1)c1csc(NC(=O)Nc2cccc(C(F)(F)F)c2)n1` (stereo not given): -17.2% (inactive); `CCCNC(=O)c1c(Cl)cnn1-c1ccc(C)cc1`: 8.9% (inactive). For the compound `COc1ccc(C(=O)Nc2ccccc2C(=O)N/N=C/c2ccc(O)c(OC)c2)cc1`, the activity change (cytotoxicity) was -87.3% (active).

Consider `CCC/C(O)=C1\C(=O)CC(C)(C)CC1=Nc1ccccc1OC`, for which the activity change (cytotoxicity) is 21.9% (inactive). Regarding `Cc1ccc2nc(-c3ccco3)c(Cc3cccc(Cl)c3)n2c1`, the activity change (cytotoxicity) is 6.4% (inactive). As to `COc1cccc(OC)c1C(=O)Nc1ccc(Cc2ccncc2)cc1`, the activity change (cytotoxicity) is -3.9% (inactive). For the compound `COC(=O)c1ccc(C(=O)Nc2cc(Cl)ccc2Cl)cc1NC(=O)c1ccccc1C`, the activity change (cytotoxicity) was -62.7% (active).

For the compound `CCCCN=C1C([N+](=O)[O-])=CC=C2C1=NC1(CCCCC1)N2O`, the activity change (cytotoxicity) was -4.3% (inactive).

As for `O=C(Nc1nc(-c2ccncc2)cs1)C1COc2ccccc2O1` (stereo not given), the activity change (cytotoxicity) is -70.7% (active).

As for `CCCN(CCC)C(=S)Nc1cc(C(=O)OC)ccc1C(=O)OC`, the activity change (cytotoxicity) was -5.9% (inactive).

With `COc1ccc(C)cc1NC(=O)CCCN1C(=O)NC(C)(C)C1=O`, the activity change (cytotoxicity) is 9.3% (inactive). Consider `O=C(c1ccc2c(c1)OCO2)N1CCNc2ccccc2C1`, for which the activity change (cytotoxicity) was 4.7% (inactive). `CCN(CC)CCn1c(/N=C/c2cc(Br)ccc2O)nc2ccccc21`: the activity change (cytotoxicity) is 2.8% (inactive). In the case of `COc1ccccc1CNC(=O)COC(=O)c1sc(C)nc1C` it was 5.6% (inactive); in that of `COc1ccc(/C=C/C(=O)NC(=S)N2CCCC(C(N)=O)C2)cc1` (stereo not given), -10.3% (inactive).

Consider `CCOC(=O)c1c(C)[nH]c2c1-c1ccccc1C(=O)C2=O`, for which the activity change (cytotoxicity) is -91.6% (active). With `COc1cc(NC(=O)c2cncc(-c3ccc(C#N)cc3)c2)cc(C(=O)Nc2cccc(C(F)(F)F)c2)c1`, the activity change (cytotoxicity) is 7.5% (inactive) and 5.1% (inactive).

Regarding `COCCNC(=O)C1(C)CCCN(Cc2cccc(F)c2)C1` (stereo not given), the activity change (cytotoxicity) was 6.2% (inactive). Consider `CCCOc1ccc(C(=O)C(CCC(CNCC)C(=O)c2ccc(OCCC)cc2)CNCC)cc1` (stereo not given), for which the activity change (cytotoxicity) was -58.6% (active). With `Cc1cccc(CS(=O)(=O)c2ncc(Cl)c(C(=O)Nc3ccc(F)cc3)n2)c1`, the activity change (cytotoxicity) is -15.9% (inactive). On to `COc1ccc(S(=O)(=O)n2cnc3ccccc32)c(C)c1`, for which the activity change (cytotoxicity) was 0.5% (inactive).

As for `Cn1c(-c2ccco2)nc2cc3ccccc3cc21`, the activity change (cytotoxicity) was -57.4% (active).
